The panel holds about 83,000 compounds, 20% with a hit somewhere; the sample as a whole holds those more often.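 Interpretation: 100, growth as untreated; towards 0, rising growth inhibition; 0, no net growth; 0 to -100, cell death. Compounds scoring below 10 were considered active.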 The source made the active and inactive calls.
Experiments:
Test in all cases: NCI-60 one-dose screen, 48 h (100 = growth as untreated, 0 = no growth, -100 = all killed)
[1] = test system: NCI-H23 lung; details: 10 µM unless noted
[2] = test system: NCI-H226 lung; details: 10 µM unless noted
[3] = test system: NCI-H322M lung; details: 10 µM unless noted
[4] = test system: HOP-62 NSCLC; details: 10 µM unless noted
[5] = test system: NCI-H460 lung; details: 10 µM unless noted
[6] = test system: A549/ATCC NSCLC; details: 10 µM unless noted
[7] = test system: 786-0 renal; details: 10 µM unless noted
[8] = test system: COLO 205 colon; details: 10 µM unless noted
[9] = test system: DU-145 prostate; details: 10 µM unless noted
[10] = test system: K-562 leukemia; details: 10 µM unless noted
[11] = test system: MALME-3M melanoma; details: 10 µM unless noted
[12] = test system: MDA-MB-231 breast; details: 10 µM unless noted
[13] = test system: RXF 393 renal; details: 10 µM unless noted
[14] = test system: SF-268 CNS; details: 10 µM unless noted
[15] = test system: SF-539 CNS; details: 10 µM unless noted
[16] = test system: UACC-257 melanoma; details: 10 µM unless noted
[17] = test system: M14 melanoma; details: 10 µM unless noted
[18] = test system: SF-295 CNS; details: 10 µM unless noted
[19] = test system: HOP-92 NSCLC; details: 10 µM
[20] = test system: NCI-H522 lung; details: 10 µM

Measured: growth

O=C(O)COc1ccc([N+](=O)[O-])cc1Cl
inactive: [1] 108% | [2] 108% | [3] 99.8% | [4] 90.5% | [5] 108% | [6] 100% | [7] 98.7% | [8] 110% | [9] 118% | [10] 99.5% | [11] 107% | [12] 115% | [13] 108% | [14] 109% | [15] 98% | [16] 91.6% | [17] 107%

CC(=O)CC(=O)OC/C=C(/C)CCC=C(C)C
inactive: [1] 103% | [2] 101% | [3] 118% | [4] 107% | [5] 109% | [6] 105% | [7] 104% | [8] 109% | [9] 111% | [10] 108% | [11] 121% | [12] 109% | [13] 98% | [14] 106% | [15] 97% | [16] 106% | [17] 101%

Clc1ccc(I)c2ccccc12
inactive: [1] 106% | [2] 103% | [3] 95.3% | [4] 103% | [5] 112% | [6] 108% | [7] 93.4% | [8] 110% | [9] 111% | [10] 102% | [11] 97.6% | [12] 110% | [13] 113% | [14] 101% | [18] 102% | [15] 105% | [16] 101% | [17] 101%

O=C1C=C(OCC=C(C(F)(F)F)C(F)(F)F)c2ccccc2C1=O
active: [7] -19.8% | [9] -15% | [10] -15.5% | [11] -34.8% | [12] 7.59% | [13] -82.5% | [14] 0.611%
inactive: [1] 19.1% | [2] 14.7% | [3] 90.5% | [4] 66.6% | [5] 59% | [6] 82.9% | [8] 52.7% | [16] 45.8% | [17] 26%

CCCCCCCCCCCCCCCCCCOP(=O)(O)O
inactive: [1] 106% | [2] 98.8% | [3] 103% | [4] 100% | [5] 101% | [6] 105% | [7] 116% | [8] 111% | [9] 116% | [10] 110% | [11] 112% | [12] 96.6% | [13] 114% | [14] 109% | [15] 104% | [16] 113% | [17] 99.4%

CC#Cc1nc(Nc2cc(C)[nH]n2)c2ccccc2n1
active: [1] 2.12% [100 µM] | [2] -27.7% [100 µM] | [3] 9.12% [100 µM] | [4] -23.1% [100 µM] | [5] 3.75% [100 µM] | [6] 1.41% [100 µM] | [7] 7.19% [100 µM] | [8] -100% [100 µM] | [9] -4.22% [100 µM] | [10] 9.48% [100 µM] | [11] -45.3% [100 µM] | [12] -34.5% [100 µM] | [13] -51% [100 µM] | [14] -72.5% [100 µM] | [15] 1.15% [100 µM] | [16] -19.9% [100 µM] | [17] -27.3% [100 µM]

CC1(C)N=C(N)N=C(N)N1c1cccc(CCCCOc2ccccc2)c1
inactive: [1] 24% | [2] 43.4% | [3] 35.6% | [4] 11.4% | [6] 11.2% | [7] 21.8% | [8] 29.3% | [9] 27.6% | [10] 16.2% | [11] 43.1% | [12] 46.8% | [13] 50.2% | [14] 27.2% | [15] 34.1% | [16] 28.7% | [17] 23.6%
active: [5] 4.82%

C=C(C)C(C(=O)OCC)(C(=O)OCC)C(C)C
inactive: [1] 114% | [2] 109% | [3] 111% | [4] 108% | [5] 106% | [6] 96.5% | [7] 103% | [8] 117% | [9] 120% | [10] 116% | [11] 110% | [12] 112% | [13] 112% | [14] 112% | [15] 105% | [16] 107% | [17] 110%

COc1cc(/C(=C2/O[C@@H]([C@H]3COC(C)(C)O3)[C@H]3OC(C)(C)O[C@@H]23)c2ccc3c(c2)OCO3)cc(OC)c1OC
active: [6] -14% | [7] -6.92%
inactive: [1] 54% | [2] 102% | [3] 85.3% | [4] 63.5% | [5] 57.3% | [8] 108% | [9] 60.2% | [10] 40.8% | [11] 29.1% | [12] 21.9% | [14] 72% | [18] 76.1% | [15] 25.2% | [16] 58.8% | [17] 93.7%

NCCCOc1cc2ccccc2cc1C(=O)Nc1ccc(Cl)cc1OC(=O)c1cc2ccccc2cc1OCCCN
active: [1] -72.2% | [2] -57.6% | [3] -69.3% | [4] -92.3% | [5] -89.7% | [6] -94.3% | [7] -86.2% | [8] -90.8% | [9] -97% | [10] -37.5% | [11] -70.7% | [13] -86.4% | [14] -80.5% | [18] -76.2% | [15] -89.6% | [17] -86.7%

CCCCS(=O)(=O)c1cc(Nc2ccc(O)c3c2C(=O)c2ccccc2C3=O)ccc1C
active: [11] 2.26%
inactive: [1] 45.7% | [2] 87.8% | [3] 27.6% | [4] 72.5% | [5] 14.9% | [6] 28.3% | [7] 87.1% | [8] 70.7% | [9] 42.1% | [10] 67% | [12] 71.8% | [13] 76.1% | [14] 84.5% | [15] 86.8% | [16] 75.8%

C=CCNCCC#N
inactive: [1] 113% | [2] 92.9% | [3] 115% | [4] 105% | [5] 111% | [6] 99.2% | [7] 102% | [8] 116% | [9] 113% | [10] 109% | [11] 114% | [12] 119% | [13] 109% | [14] 112% | [15] 107% | [16] 111% | [17] 101%

CCOC(=O)c1csc(-c2ccc(COC(=O)c3ccccc3)o2)n1
inactive: [1] 108% | [2] 104% | [3] 93.2% | [4] 99.5% | [5] 109% | [6] 99.7% | [7] 102% | [8] 114% | [9] 130% | [10] 102% | [11] 95.8% | [12] 107% | [13] 106% | [14] 118% | [18] 84.4% | [15] 107% | [17] 106%

CNc1ccc(Nc2ccc(S(=O)(=O)O)cc2)c2c1C(=O)c1ccccc1C2=O
inactive: [1] 106% | [2] 96.6% | [3] 112% | [4] 125% | [5] 108% | [6] 92% | [7] 103% | [8] 118% | [9] 112% | [10] 101% | [11] 110% | [12] 111% | [13] 104% | [14] 114% | [15] 101% | [16] 107% | [17] 112%

Nc1nc(-c2cccc(Br)c2)cc(-c2cc3ccccc3oc2=O)n1
inactive: [1] 96.1% | [2] 91.5% | [3] 115% | [4] 90.9% | [5] 103% | [6] 97.2% | [7] 105% | [8] 113% | [9] 111% | [10] 104% | [11] 123% | [12] 104% | [13] 110% | [14] 100% | [18] 131% | [15] 110% | [16] 106% | [17] 103%

COc1cc2c(c3c1c(=O)c1cccc(F)c1n3C)C=CC(C)(C)O2
inactive: [1] 99% | [2] 110% | [3] 79.5% | [4] 99.2% | [5] 102% | [6] 89.4% | [7] 103% | [8] 102% | [9] 92.9% | [10] 74.6% | [11] 75.9% | [12] 58.4% | [13] 88.8% | [14] 102% | [18] 91.8% | [15] 89% | [17] 101%

CSCc1ncc(-c2ccc(C(F)(F)F)cc2)c(NC2CCCCCC2)n1
inactive: [1] 65.9% [25 µM] | [2] 87.5% [25 µM] | [3] 97.9% [25 µM] | [4] 98.6% [25 µM] | [5] 49.8% [25 µM] | [6] 68.3% [25 µM] | [7] 66.4% [25 µM] | [8] 95% [25 µM] | [9] 71.4% [25 µM] | [10] 29.3% [25 µM] | [11] 68.8% [25 µM] | [12] 56.2% [25 µM] | [13] 75.4% [25 µM] | [14] 75.5% [25 µM] | [15] 93.8% [25 µM] | [16] 74.1% [25 µM] | [17] 67.4% [25 µM]

COC(=O)c1cc(=O)nc(N/N=C/c2ccccc2O)s1
inactive: [1] 89% | [2] 101% | [3] 67.2% | [4] 90.7% | [5] 94.5% | [6] 94.4% | [7] 95.1% | [8] 93% | [9] 111% | [10] 78.8% | [11] 82.5% | [12] 83.8% | [13] 99.7% | [14] 88.1% | [18] 81.4% | [15] 106% | [17] 95.2%

Nc1ccc(N=Nc2ccccc2)c2cc(S(=O)(=O)O)ccc12
inactive: [1] 91.4% | [2] 103% | [3] 104% | [4] 92.4% | [19] 94.5% | [20] 88.5% | [6] 99.3% | [7] 104% | [8] 116% | [9] 110% | [10] 104% | [11] 107% | [12] 109% | [13] 97.2% | [14] 98.8% | [18] 103% | [15] 101% | [16] 97%

From PubChem BioAssay (NCI)
